# Screens from PubChem BioAssay.
# This is a sample that favours compounds with a hit; in the whole collection about 3.7% have one here.
# tim10-1 inh: inhibits growth of tim10-1 mutant yeast | S. cerevisiae tim10-1 ts strain growth, BacTiter-Glo, 24 h | inhibition, % at 20 µM | 330,000 compounds, 2.2% hits | AID 463190;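 active = inhibition of at least 40%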;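 also: mutant grown at 25 °C; 0% = DMSO wells with yeast and 100% = wells holding no yeast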
# TIM10 inh: TIM10 yeast growth inhibition; 330,000 compounds, 1.4% hits; S. cerevisiae TIM10 strain growth, BacTiter-Glo luminescence, 24 h; AID 463195; inhibition, % at 10 µM;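 active = inhibition of 40% or more at the single tested concentration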;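 also: wild-type TIM10 isogenic control strain grown at permissive 25 °C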
# tim23-1 inh: inhibits growth of tim23-1 mutant yeast | S. cerevisiae tim23-1 growth, BacTiter-Glo luminescence, 24 h | 330,000 compounds, 1.3% hits | inhibition, % at 20 µM;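 active = growth inhibition of the mutant yeast at or above 50%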;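 also: temperature-sensitive mutant grown at 25 °C; plate controls were DMSO-treated mutant yeast for no effect and medium wells lacking yeast for full effect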
# NLRP3 yeast inh: inhibitors of NALP3 inflammasome in yeast. 330,000 compounds, 0.39% hits. inhibition, % at 10 µM. Yeast reconstituted NLRP3/ASC/caspase-1, beta-gal luminescence, 24 h;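 active = inhibition of 50% or more; inactive = inhibition below 50%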;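 also: plate controls were induced DMSO wells for no effect and uninduced yeast grown without galactose for full effect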
# PfHsp90 yeast 2: inhibits growth of yeast expressing Plasmodium falciparum Hsp90. S. cerevisiae expressing PfHsp90, BacTiter-Glo ATP, 48 h; yeast lacking PDR1 and PDR3 efflux regulators. inhibition, % at 9.4 µM. 310,000 compounds, 0.32% hits. AID 504621;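 active = every replicate shows inhibition above about 80%, whatever the replicate mean, limit read from the data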;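 also: 0% = DMSO neutral controls and 100% = 20 µM radicicol positive controls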
# tim23-1 confirm: tim23-1 yeast growth inhibition, confirmed. 4,400 compounds, 83% hits. shares compounds with tim23-1 inh. AID 463218. inhibition, % at 20 µM. S. cerevisiae tim23-1 growth, BacTiter-Glo luminescence, 24 h;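 active = inhibition above about 39% in either of two replicate wells at 20 µM, limit read from the data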;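 also: temperature-sensitive tim23-1 mutant grown at 25 °C; 0% = DMSO wells with yeast and 100% = medium wells without yeast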
# An asterisk follows results filed as active; . = no result shown.
SMILES,tim10-1 inh,TIM10 inh,tim23-1 inh,NLRP3 yeast inh,PfHsp90 yeast 2,tim23-1 confirm
CC(=O)N1c2ccc(S(=O)(=O)N3CCCC3)cc2CC1C(=O)NCc1ccccc1F (stereo not drawn),14.7,7.2,18.2,9.9,5.4,.
O=C(/C(=C/O)N=Nc1ccccc1)c1ccco1,27.1,34.1,54.5*,10.8,-3.8,59.3*
Cc1ccn2c(NC(=O)c3ccccc3)c(-c3cccs3)nc2c1,6.5,-20.9,-3.9,11.0,.,.
N#CCCN(C(=O)c1ccc2c(=O)n3c(nc2c1)CCCCC3)c1ccccc1,20.4,2.4,11.1,2.2,3.7,.
COc1cc(OC)cc(C(=O)NCCCNC(=O)c2ccccn2)c1,5.3,0.2,12.5,11.6,18.6,.
Cc1ccc(S(=O)(=O)/C(=C\N(C)C)c2cnc(Cl)s2)cc1,12.0,8.7,7.5,5.1,15.6,.
Cc1c(-c2csc(N)n2)c2ccccc2n1C,29.1,10.9,29.7,9.7,-9.0,.
COc1ccccc1-n1c(C)nnc1SCC(=O)Nc1cccc(C(C)=O)c1,20.4,-6.7,-3.0,-2.7,.,.
O=C(N/N=C/c1coc2ccc(Cl)cc2c1=O)c1cc(O)cc(O)c1,16.0,7.5,71.6*,11.5,9.2,70.2*
Cc1cc(NC(=O)CN2CCc3ccccc3C2)nc2c1c(=O)oc1ccccc12,24.5,30.0,53.1*,2.9,-5.3,62.4*
CCCN(CC(=O)Nc1cc(Cl)ccc1Cl)C(=O)c1ccc(N2CCCC2=O)cc1,12.9,7.8,15.4,9.5,8.7,.
O=C(O)CC1S/C(=N/N=C/C2CC=CCC2)NC1=O (stereo not drawn),2.9,-23.7,10.7,8.7,-14.4,.
Clc1ccc2nc(-c3ccccc3)cn2c1,-9.9,6.2,52.2*,48.7,-0.1,23.9
CCOC(=O)N/N=C/c1ccc(N(CC)CC)cc1O,36.5,37.3,60.2*,41.0,-8.1,72.5*
CC(OC(=O)c1cccc(S(=O)(=O)N(C)C)c1)C(=O)NCC(=O)Nc1ccc(F)c(F)c1F (stereo not drawn),.,.,.,.,-2.1,.
Cc1cc(C(=O)N/N=C/c2ccc([N+](=O)[O-])s2)c2ccccc2n1,31.6,27.4,64.7*,3.2,-1.6,59.4*
CCOC(=O)c1ccc(S(=O)(=O)NNC(=O)Cc2csc(C)n2)cc1,-7.0,-3.0,-12.9,14.1,-5.8,.
Cc1cc(C(=O)OCC(=O)N(CC(C)C)c2c(N)n(Cc3ccccc3)c(=O)[nH]c2=O)c(C)o1,5.3,-1.7,13.9,10.9,.,.
Cc1cccc(Nc2nc(N)c([N+](=O)[O-])c(N3CCCC(C)C3)n2)c1 (stereo not drawn),22.7,-46.3,50.0*,9.5,103.5*,20.2
Cc1ccc(S(=O)(=O)n2ccc3c2CCCC3=O)cc1,21.1,-2.1,11.0,18.0,-4.5,.
CCN1CCN(CCCNC(=O)c2cc3cc4ccc(OC)cc4nc3o2)CC1,15.9,11.1,39.0,5.2,-32.7,.
Cc1ccc2c(c1)[C@H]1OCC[C@H]1[C@@H](c1ccncc1)N2,5.8,10.0,10.1,20.1,0.3,.
COc1ccccc1C1CC(=O)Oc2cc(C)c(Cl)c(C)c21 (stereo not drawn),30.5,11.0,52.2*,.,-6.3,40.8*
CCCn1nc(NC(=O)CC)c2cc3cccc(C)c3nc21,17.3,20.3,23.7,21.0,11.7,.
C=CCNc1nnc(Cc2ccc(C(C)C)cc2)c(=O)[nH]1,14.3,6.7,11.6,-2.2,-12.4,.
SMILES,tim10-1 inh,TIM10 inh,tim23-1 inh,NLRP3 yeast inh,PfHsp90 yeast 2,tim23-1 confirm
CCC(=O)NC(C)c1cc(Cl)c2cccnc2c1O (stereo not drawn),31.4,8.5,55.5*,18.4,-13.7,57.7*
Cc1c(C(=O)OCC(=O)N2CCC(C)CC2)oc2ccccc12,20.5,35.2,54.3*,44.4,.,57.8*
C/C(=N\NC(=O)CSc1ncccn1)c1ccc2c(c1)OCCO2,-0.6,-14.5,53.1*,15.9,-4.7,15.2
Cc1ccccc1OCC(=O)Nc1nnc(COc2ccccc2)s1,5.3,0.9,11.1,29.3,31.6,.
CC(=O)Nc1cc(C(=O)N2CCc3ccccc3C2)ccc1Sc1ccc(F)cc1,14.3,-6.1,12.5,-5.3,-17.0,.
O=C(COC(=O)CC1CCCC1)Nc1ccc(Cl)cc1,36.4,25.6,62.4*,13.8,.,55.2*
NC1=C(Br)C(=O)c2ccccc2C1=O,24.6,32.7,55.9*,28.9,-7.3,51.7*
COCCN(CCOC)c1nc(-c2ccc(C)cc2)nc2ccccc12,24.3,-1.5,35.0,32.4,12.3,.
O=C(N/N=C/c1ccc([N+](=O)[O-])s1)c1ccccc1Br,-4.6,18.2,76.7*,-1.8,4.9,64.3*
